Test results reported in PubChem BioAssay (NCI).
About 79,000 compounds went through this panel and 15% of them were active in at least one assay; those are over-represented in the sample as a whole. Values without a mark were called inactive. Activity calls are given as the source filed them. Cut-off read from the data, not from the text of the source: active = growth inhibition above about 70%; inactive = the rest.

Key:
[1] = NCI Yeast Anticancer Drug Screen. Data for the rad50 strain (AID 155);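 note: 0% = growth of vehicle-only cultures of the same strain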; settings: S. cerevisiae rad50 strain growth inhibition; at 50.0 µM; hits give high values
Outline: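 Genetically altered yeast (DNA repair pathway); compound treatment; growth inhibition vs vehicle ctrl.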

[2] = NCI Yeast Anticancer Drug Screen. Data for the mec2-1 strain (AID 157); settings: S. cerevisiae mec2-1 strain, at 50.0 µM, hits give high values
Outline: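 Mutant yeast (mec2-1) grown with compound; growth inhibition relative to vehicle control reported.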

[3] = NCI Yeast Anticancer Drug Screen. Data for the sgs1 mgt1 strain (AID 161);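 note: 0% = growth of cultures given vehicle only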; settings: S. cerevisiae sgs1 mgt1 strain, at 50.0 µM, hits give high values
Outline: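 Growth of a repair-deficient yeast mutant was monitored after compound treatment and expressed as inhibition relative to vehicle-treated cultures.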

[4] = NCI Yeast Anticancer Drug Screen. Data for the cln2 rad14 strain (AID 165);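 note: 0% = growth equal to vehicle treated cultures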; settings: S. cerevisiae cln2 rad14 strain, at 50.0 µM, hits give high values
Outline: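 Readout is yeast growth inhibition versus vehicle-treated controls, using a strain with cln2 and rad14 alterations exposed to compound.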

[5] = NCI Yeast Anticancer Drug Screen. Data for the bub3 strain (AID 167); settings: S. cerevisiae bub3 mutant strain, at 50.0 µM, hits give high values
Outline: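 Yeast carrying a defined mutation is treated with each compound, and growth is compared with that of vehicle-exposed cells to give inhibition.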

[6] = NCI Yeast Anticancer Drug Screen. Data for the mlh1 rad18 strain (AID 175); settings: S. cerevisiae mlh1 rad18 strain growth inhibition; at 50.0 µM; hits give high values
Outline: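 Genetically defined yeast (DNA repair-deficient) exposed to compounds; growth inhibition determined relative to vehicle.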

Compound	growth inhibition [1] [%]	growth inhibition [2] [%]	growth inhibition [3] [%]	growth inhibition [4] [%]	growth inhibition [5]	growth inhibition [6] [%]
COC(=O)C1=NOC(COc2ccc([N+](=O)[O-])cc2)C1 (configuration not stated)	9.4	-2.9	20.4	-8.55	-1.65%	19.1
C1CN(SSN2CCSCC2)CCS1	-2.1	-18.5	6.5	-100	7.15%	-14.5
C/C(=N\NC(=O)C[N+](C)(C)C)c1sc(-c2cccnc2)nc1C	5.4	-26.1	6.5	20.9	-4.4%	-4.05
CCCOC(=O)c1cccnc1C(=O)OCCC	-0.2	-10.2	1.5	-22.4	-2.5%	-6.4
O=S(=O)(c1cnccc1N1CCN(CCO)CC1)N1CCCC1	6.4	-11.2	8.5	-7.6	3.05%	-1.5
CN1C(=O)n2c(nc3ccccc32)C(N2CCOCC2)(N2CCOCC2)C1=O	44	56.4	62.9	29.9	31.4%	45.8
COC(=O)c1ccccc1C1CN=NC12Cc1c(C)cccc1C2=O (configuration not stated)	-2.25	6	-5	-7.1	13.8%	-13.7
O=C(Nc1ccccc1)C1(Cl)CCCCC1	11.7	-7.35	-8.7	-16.9	-4.7%	1.8
Cc1ccc(C(=O)c2ccccc2Cc2cccc3ccccc23)c(C)c1	4.35	6.6	1.2	-13.7	12.6%	-14.5
Cc1c([N+](=O)[O-])cc(C(C)C)c(O)c1[N+](=O)[O-]	14.8	25.3	27.9	-6	-9.5%	66.2
CCN(CC)Cc1cc(N=Nc2ccc(-c3ccc(N)c(OC)c3)cc2OC)c2ccccc2c1O	18.7	4.35	18.6	19.8	-4.8%	27.4
CCOCCOCCOC(=O)CC(C)=O	3.45	24.9	5.5	-22.3	-11.8%	-11.5
Cc1cc(C)c(C(C)(C)O)c(C)c1	8.45	0	3.9	22.4	-1.65%	1.1
O=C1C2Cc3ccccc3CN2C(=O)N1CN1CCN(CN2C(=O)C3Cc4ccccc4CN3C2=O)CC1 (configuration not stated)	-13.1	-0.05	-16.6	-10.9	-28.6%	-5.8
COC(=O)CCCCCCCCC(=O)OC	8.9	33.8	8.8	8.95	25.8%	7.15
O=C(Nc1cccc([N+](=O)[O-])c1)c1ccc(Cl)cc1	-5.95	-10.8	8	-49.5	-9.5%	-3.95
O=S1(=O)CS(=O)(=O)OCCCCO1	10.2	-5.75	4.9	13.3	-9.05%	7.85
CCC1(C)NN=C2C(=CC=C3NNC(C)(CC)N32)n2cccc21 (configuration not stated)	36.9	8.8	-19.1	3.5	-2.65%	26.4
O=C(NCCN1CCCCC1)c1ccc(I)cc1	9.2	0.95	24.8	10.2	22.4%	8.6
O=C1OC2C(Cl)C3CC1C2C3 (configuration not stated)	-12.2	-9.6	-22.3	-13.2	4.65%	-31.4
CN(C)c1ccc(C2(c3ccc(N(C)C)cc3)c3ccccc3C(=O)N2N)cc1	54.1	34.5	18.2	43.5	77.5% (active)	21.7

Compound	growth inhibition [1] [%]	growth inhibition [2] [%]	growth inhibition [3] [%]	growth inhibition [4] [%]	growth inhibition [5]	growth inhibition [6] [%]
O=C1C=C/C(=N\N=C(c2ccccc2)c2ccccc2)O1	-38.1	-67.8	-49.6	7.45	-42.7%	-28.2
O=C1Nc2cccc3cc(NCC(O)CCCl)cc1c23 (configuration not stated)	17.4	3.1	18.2	-5.8	14.6%	20.6
C=CCC1CCC/C1=N\O (configuration not stated)	-13.4	10.4	17.3	-12.2	-3.15%	3.9
CC/C=C(C)/C=N\NC(=O)c1ccc[n+](C)c1	21.8	12.6	17.6	23.6	-3.9%	2.55
O=c1c([OH2+])c(-c2ccc(O)cc2[O-])oc2cc(O)cc([O-])c12.O=c1c([OH2+])c(-c2ccc(O)cc2[O-])oc2cc(O)cc([O-])c12.[Ti+4]	-43.4	27.2	7.95	8.2	2.55%	10.2
O=c1c2ccccc2nnn1OCc1ccccc1	24.5	3.1	11	-39.5	-12.3%	3.95
O=C(Cn1c(=O)oc2ccc(C(=O)c3cccc(Cl)c3)cc21)c1ccccc1	-47.4	-3.15	-20.6	-19.5	11.3%	-28.1
CCOC(=O)/C(C#N)=C1/Sc2c(ncn(/N=C/c3ccc(OC)cc3)c2=O)N1c1ccccc1	26.7	-2.85	6.45	-45.3	-12.8%	4.4
Cc1ccc2c(c1)[nH]c(=S)n2/C=C1\C(=O)Oc2ccccc2C1=O	-43.8	-42.1	-44.4	-31.7	-42%	-46
C=CCNC(=O)/C=C/C	1.95	0.65	-2.1	1.8	9.75%	-4.35
O=C(Nc1nc(=S)c2c(ncn2CCO)[nH]1)c1ccccc1	4.95	-14	8.6	12.9	4.7%	-0.7
O=C(N=C1[Se]C(=Nc2ccccc2)C(=Nc2ccccc2)N1c1ccccc1)c1ccccc1	9.45	5.1	6.55	20.6	2.75%	3.25
S=C1Cc2c(-c3ccccc3)cc(-c3ccc(Cl)cc3)nc2-c2ccccc2N1	8.75	-3.85	5.65	2.55	6.75%	-4.25
COc1cc(OC)cc(C(=O)NN)c1	19	-2.2	5.1	17.4	0.5%	-18.6
CCCCCCCCCCCC(=O)OCC1OC(n2cc(F)c(=O)[nH]c2=O)C(N)C(OC(=O)CCCCCCCCCCC)C1O (configuration not stated)	-9	-34.9	-51.6	4.2	-34.9%	-45.5
CC(C)Cc1ccc(OC(=O)Nc2ccccc2)cc1	-7.5	-1.6	-2.9	-3.4	-13.5%	2.05
CC1OC(OC(=O)c2ccc([N+](=O)[O-])cc2)CC(OC(=O)c2ccc([N+](=O)[O-])cc2)C1OC(=O)c1ccc([N+](=O)[O-])cc1 (configuration not stated)	18.4	5.45	-10.2	24.7	1.6%	-24.8
CCCNC(=O)c1ccc(Cl)cc1Cl	29.8	7.85	18.4	-12.2	-12.5%	27.1
O=C(Oc1ccccc1)C(Cc1ccccc1)NC(=O)C(F)(F)F (configuration not stated)	4.6	7.7	-4.8	1.5	5.85%	-37.4
CN(C)CC(O)c1ccc(Cl)c2ccccc12 (configuration not stated)	3.95	-20.9	-31.9	-30.1	-8.7%	1.75
CN1C(=O)c2ccccc2N(C)C(=O)c2ccccc21	0.9	-15.1	11.3	-2.45	4.85%	12
